Reference: PubChem BioAssay
Active and inactive are the calls of the source.

Tests used:
[1] = compound effects on lung adenocarcinoma cell viability – A549, calcein-AM fluorescence, 48 h, basal, profiling panel (AID 1162); settings: higher = more signal
[2] = compound effects on differentiated 3T3-L1 adipocyte viability – cell-based, 3T3-L1 adipocytes, calcein-AM fluorescence, 48 h, basal, profiling panel (AID 1163); settings: 3T3-L1 adipocytes viability, higher = more signal
[3] = compound effects on hepatocellular carcinoma cell viability – HepG2, calcein-AM fluorescence, 48 h, basal, profiling panel (AID 1164); settings: higher = more signal
[4] = compound effects on multiple myeloma cell viability – MM1S, calcein-AM fluorescence, 48 h, basal, profiling panel (AID 1165); settings: higher = more signal;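 also: viability of MM1S multiple myeloma cells under basal unstimulated conditions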
[5] = calcein-AM signal in unstimulated myeloma cells – cell-based, calcein-AM fluorescence, 48 h, PK04 Diversity Set, profiling panel (AID 1166); settings: RPMI8226 myeloma viability, higher = more signal;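 also: cells grown under basal conditions without added stimulus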
[6] = JC-1 mitochondrial signal, unstimulated HepG2 cells – cell-based, JC-1 fluorescence, 24 h, 100 nL compound, profiling panel (AID 1167); settings: HepG2 mitochondrial potential, higher = more signal
[7] = JC-1 mitochondrial signal, unstimulated adipocytes – cell-based, JC-1 fluorescence, 3T3-L1 adipocytes, 24 h, 100 nL compound, profiling panel (AID 1168); settings: JC-1 mitochondrial fluorescence, higher = more signal, called active from +8 up or from −8 down
[8] = JC-1 mitochondrial signal, unstimulated myeloma cells – cell-based, JC-1 fluorescence, RPMI8226, 24 h, 100 nL compound, profiling panel (AID 1169); settings: JC-1 mitochondrial potential fluorescence, higher = more signal
[9] = JC-1 mitochondrial signal, unstimulated MM1S myeloma – cell-based, JC-1 fluorescence, 24 h, 100 nL compound, profiling panel (AID 1170); settings: MM1S mitochondrial potential, higher = more signal
[10] = resazurin metabolic signal in A549 cells – cell-based, resazurin fluorescence, 24 h, PK04 Diversity Set, profiling panel (AID 1171); settings: A549 viability, higher = more signal, called active from +8 up or from −8 down
Also: test concentration not given here.

Compound | z-score [1] | z-score [2] | z-score [3] | z-score [4] | z-score [5] | z-score [6] | z-score [7] | z-score [8] | z-score [9] | z-score [10]
COc1cccc(C(=O)O[C@H]2CC[C@]3(C)C4=C(CCC3C2(C)C)[C@]2(C)CC[C@H]([C@H](C)CCCC(C)C)[C@@]2(C)CC4)c1 (stereo not given in full) | 0.583 | 0.146 | 0.689 | -0.56 | 0.241 | 1.28 | 0.387 (inactive) | -0.0502 | -1.49 | 0.479 (inactive)
COc1ccc([Si](C)(C)[C@@H]2[C@@H](CCn3cc([C@H](O)c4ccccc4)nn3)O[C@]3(C(=O)N(Cc4cccc(N5CCOC5=O)c4)c4ccccc43)[C@H]2C)cc1 | 1.6 | -0.392 | 1.31 | -2.15 | 0.274 | 1.84 | 2.73 (inactive) | -0.671 | -0.0958 | 0.181 (inactive)
N#Cc1ccc(NN2C(C(O)c3cccs3)C=CC3C(=O)N(c4ccccc4)C(=O)C32)cc1 (stereo not given) | 0.594 | -0.327 | 1.01 | -0.0964 | -0.598 | -0.307 | -0.0937 (inactive) | 0.49 | -0.218 | 0.234 (inactive)
COCCOC(=O)N1C(=O)[C@@]2(c3cc(C#CCC(C(=O)OC)C(=O)OC)ccc31)[C@H](c1ccc(O)cc1)N1[C@H](c3ccccc3)[C@H](c3ccccc3)OC(=O)[C@H]1[C@@H]2C(N)=O | -0.78 | 0.618 | -0.568 | -2.89 | -3.48 | -1.63 | -0.791 (inactive) | -0.799 | 0.0557 | -0.195 (inactive)
CN1CCC(CCCO)=CC1c1ccc(CN2CCCC2)cc1 (stereo not given) | -0.701 | 0.143 | -0.86 | -0.52 | 0.559 | 0.217 | -0.0668 (inactive) | -0.714 | 0.00742 | 0.819 (inactive)
O=c1oc(-c2ccccc2)nc2cc(Br)ccc12 | -0.423 | 0.111 | 0.659 | -1.99 | -0.633 | -0.773 | 0.67 (inactive) | -0.0586 | 0.873 | -0.141 (inactive)
C=CCNC(=O)[C@@H]1[C@H]2C(=O)O[C@H](c3ccccc3)[C@H](c3ccccc3)N2[C@H](c2ccc(OCCO)cc2)[C@@]12C(=O)Nc1ccccc12 | 1.66 | 1.59 | 0.521 | 0.491 | 0.0581 | -0.912 | 1.01 (inactive) | -0.725 | 0.224 | -0.0995 (inactive)
Cc1ccc(S[C@]2(C(=O)NCC(C)C)CC(=O)N(Cc3ccccc3)[C@@H]2c2ccc(CO)cc2I)cc1 | 0.715 | 0.752 | 0.38 | -2.1 | -2.73 | -0.329 | -1.23 (inactive) | -0.813 | -0.528 | 0.999 (inactive)
COC(=O)[C@@]1(Cc2ccc(OC)cc2)[C@H]2c3cc(C(=O)N(C)C)n(Cc4c(OC)[nH]cc(C)c4=O)c3C[C@H]2CN1C(=O)c1ccccc1 | 0.249 | -0.0161 | 1.17 | 0.685 | 1.13 | 1.95 | 0.274 (inactive) | -0.213 | -1.65 | -1.52 (inactive)
CCCNC(=O)[C@@H]1c2ccccc2C(=O)N(Cc2ccccc2)[C@H]1c1ccc(CO)cc1 | 0.756 | 1.38 | 0.817 | -0.183 | 0.502 | 2.12 | -1.28 (inactive) | -0.681 | -0.549 | 0.528 (inactive)
O=C1OCCC=C[C@H]2OC34C=CCN(Cc5ccccc5)C(=O)[C@H]3N(CCCCCCO)C(=O)[C@@H]4C12 (stereo not given in full) | 0.612 | -0.0143 | 0.457 | 1.68 | 0.581 | 0.445 | 0.903 (inactive) | -0.0486 | -0.248 | 1.33 (inactive)
CN(C)C(=O)[C@@]1(CCC(=O)OC(C)(C)C)N=C(c2ccc(OCCCO)cc2)O[C@H]1c1ccccc1 | -0.211 | 0.687 | -0.517 | 0.301 | -1.48 | 0.26 | -0.58 (inactive) | -1 | 0.279 | 0.107 (inactive)
COc1cc2c(cc1OC)CN(C(=O)[C@@H]1[C@H]3C(=O)O[C@H](c4ccccc4)[C@H](c4ccccc4)N3[C@H](c3ccccc3OCCO)[C@@]13C(=O)Nc1ccc(C#CCNC(N)=O)cc13)CC2 | 1.12 | 1.62 | 0.871 | 0.52 | 0.625 | -1.74 | 1.63 (inactive) | -0.423 | -0.322 | -0.532 (inactive)
CC(C)OC(=O)CC(=O)CC(O)c1ccc(C#N)cc1 (stereo not given) | 0.633 | 0.612 | 1.01 | 0.526 | -0.116 | 0.615 | 0.497 (inactive) | -0.0971 | -1.44 | 0.617 (inactive)
